Screens as filed in PubChem BioAssay.
A selection: hits, their analogues and other compounds. The true share with any hit is near 4%.
TROY signal inh: TROY signaling inhibition; inhibition, % at 10 µM; hit rate 0.98% among 360,000; Q293 LMP1-TROYcd NF-kB luciferase reporter, 4 h;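 active = compounds whose plate-normalised and pattern-corrected inhibition of the luciferase reporter signal at the single screening dose is 50% or more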
HIF-2a inh: HIF-2a inhibition; 786-0 RCC cells HIF-2a reporter, luciferase luminescence, overnight; inhibition, % at 18.8 µM; hit rate 0.72% among 360,000;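 active = inhibition of the luminescence signal of 40% or more relative to plate controls, in a single-dose primary screen at 18.75 µM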
MITF TRPM1 inh: reduces MITF-dependent TRPM1 promoter luciferase signal; hit rate 0.83% among 330,000; AID 488899; SK-MEL-5 TRPM1 promoter luciferase, 24 h; inhibition, % at 12.5 µM;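 active = mean inhibition across replicates of 60% or more, whatever share of single replicates reaches that level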
TWEAK Fn14 block: blocks TWEAK-Fn14 interaction in a reporter cell assay; hit rate 2% among 360,000; AID 1159606; inhibition, % at 10 µM; TWEAK-stimulated Fn14 reporter cells, luciferase luminescence, 8 h; in the data active = inhibition above about 50%
Peg3 promoter: reduces Peg3 promoter-driven luciferase expression in HeLa; HeLa PEG-Prom luciferase reporter, luminescence, overnight; inhibition, % at 20 µM; hit rate 1.7% among 360,000; AID 588405;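 active = inhibition of at least 50% at 20 µM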
EBV LMP1 NFkB: Epstein-Barr LMP1 NF-kappaB reporter inhibition; LMP1-induced NF-kappaB luciferase reporter cells, luminescence; inhibition, % at 12.5 µM; hit rate 0.69% among 350,000; AID 504558; in the data active = inhibition above about 41%;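 also: 0% = neutral control wells and 100% = reference inhibitor control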
* marks the source's active call; other numbers are inactive results.

For COc1ccc(/C=N/n2cnc3c([nH]c4ccc(C)cc43)c2=O)cc1CN1CCCC1 the results were TROY signal inh 1, HIF-2a inh 13, MITF TRPM1 inh 83*, TWEAK Fn14 block 8, Peg3 promoter 77* and EBV LMP1 NFkB -3.
Screening Cc1nc([N+](=O)[O-])c(Sc2nc3ccccc3[nH]2)n1Cc1ccccc1 returned TROY signal inh 7, HIF-2a inh 22, MITF TRPM1 inh 46, TWEAK Fn14 block 57*, Peg3 promoter -4 and EBV LMP1 NFkB 4.
`Cc1ccc(NC(=O)CSCC(=O)N(C)Cc2c(F)cccc2Cl)cc1` gave TROY signal inh 14, HIF-2a inh 0, TWEAK Fn14 block 23, Peg3 promoter -9 and EBV LMP1 NFkB -6.
Cc1nn(CCc2nn[nH]n2)c2nc(-c3ccc(Br)cc3)cc(C(F)(F)F)c12 was read as TROY signal inh 53*, HIF-2a inh 24, MITF TRPM1 inh 0, TWEAK Fn14 block 32, Peg3 promoter 47 and EBV LMP1 NFkB -8.
For CC(C)c1nc(Cl)c(C#N)c2c1CCCC2 the results were TROY signal inh 1, HIF-2a inh 6, MITF TRPM1 inh 0, TWEAK Fn14 block 52*, Peg3 promoter -44 and EBV LMP1 NFkB 6.
For COc1cc(SC)ccc1C(=O)Nc1nccs1 the results were TROY signal inh 31, HIF-2a inh -84, MITF TRPM1 inh -7, TWEAK Fn14 block 63*, Peg3 promoter -117 and EBV LMP1 NFkB 2.
Screening CCOC(=O)C1(C)CCCN(C(=O)c2ccc3c(c2)CCO3)C1 (stereo not drawn) returned TROY signal inh -9, HIF-2a inh 6, TWEAK Fn14 block 18 and Peg3 promoter 12.
For CCOC(=O)N1CCN(Cc2nc3cc(NC(=O)c4ccco4)ccc3n2C)CC1 the results were TROY signal inh 1, HIF-2a inh -35, MITF TRPM1 inh 2, TWEAK Fn14 block -3, Peg3 promoter -14 and EBV LMP1 NFkB -3.
`COc1cccc(OC)c1C(=O)OCC(=O)NCCNC(=O)COC(=O)c1c(OC)cccc1OC` gave TROY signal inh 5, HIF-2a inh 12, TWEAK Fn14 block -7, Peg3 promoter 5 and EBV LMP1 NFkB 4.
`CCN1C(=O)CC(c2ccccc2)N(C2CCCC2)c2nc(Nc3ccc(C(=O)NC4CCN(C)CC4)cc3OC)ncc21` (stereo not drawn) gave TROY signal inh -14, HIF-2a inh 11, MITF TRPM1 inh 87*, TWEAK Fn14 block 0, Peg3 promoter 94* and EBV LMP1 NFkB -14.
For COc1ccc(S(=O)(=O)Nc2cccc3ccc(O)cc23)cc1 the results were TROY signal inh 7, HIF-2a inh 20, MITF TRPM1 inh 30, TWEAK Fn14 block 27, Peg3 promoter 49 and EBV LMP1 NFkB -13.
Screening O=C(CSc1nnc2ccc(-c3ccc(F)cc3)nn12)N1CCOCC1 returned TROY signal inh -2, HIF-2a inh -1, MITF TRPM1 inh -4, TWEAK Fn14 block 0, Peg3 promoter -10 and EBV LMP1 NFkB 1.
`O=C(Nc1cccnc1)c1cc(-c2ccccc2)on1` gave TROY signal inh -13, HIF-2a inh -132, MITF TRPM1 inh 1, TWEAK Fn14 block 19, Peg3 promoter -10 and EBV LMP1 NFkB 3.
`COC1=CC(=O)C=C(OC)C1=O` gave TROY signal inh -14, HIF-2a inh 6, MITF TRPM1 inh 54, TWEAK Fn14 block 28, Peg3 promoter 102* and EBV LMP1 NFkB 83*.
For O=C(Nc1ccn(Cc2ccccc2F)n1)c1ccc(COc2ccc(Br)cc2)cc1 the results were TROY signal inh 13, HIF-2a inh -7, MITF TRPM1 inh 4, TWEAK Fn14 block 51*, Peg3 promoter -5 and EBV LMP1 NFkB 22.
O=C(c1[nH]ncc1-c1cccc(Br)c1)C1CO1 (stereo not drawn) was read as TROY signal inh 4, HIF-2a inh 39, MITF TRPM1 inh 17, TWEAK Fn14 block 54*, Peg3 promoter 39 and EBV LMP1 NFkB -38.
Screening CCCCN(C(=O)c1ccc(-n2nc(C)cc2C)cc1)c1c(N)n(CCC)c(=O)[nH]c1=O returned TROY signal inh -39, HIF-2a inh 6, MITF TRPM1 inh -5, TWEAK Fn14 block 2, Peg3 promoter -6 and EBV LMP1 NFkB -5.
Screening CCOC(=O)C1CCN(c2c(Nc3ccc4c(c3)OCCO4)c(=O)c2=O)CC1 returned TROY signal inh 63*, HIF-2a inh 7, MITF TRPM1 inh -10, TWEAK Fn14 block 81*, Peg3 promoter 10 and EBV LMP1 NFkB 6.
CC1CCN(C(=O)CSC2=NS(=O)(=O)c3cc(F)ccc3N2)CC1 was read as TROY signal inh -7, HIF-2a inh 10, MITF TRPM1 inh -4, TWEAK Fn14 block 5, Peg3 promoter -8 and EBV LMP1 NFkB 1.
`CC1(C(=O)Nc2cccc(OC(F)(F)F)c2)Cc2c(-c3cccc(C(N)=O)c3)ccnc2O1` (stereo not drawn) gave TROY signal inh 10, HIF-2a inh 14, TWEAK Fn14 block 4 and Peg3 promoter 30.
For CCOC(=O)C1=C(C)NC(C)=C(C(=O)OCC)C1c1cn(-c2ccccc2)nc1-c1ccco1 the results were TROY signal inh -33, HIF-2a inh 7, MITF TRPM1 inh 0, TWEAK Fn14 block -29, Peg3 promoter 22 and EBV LMP1 NFkB 76*.
CN1CCN(C(=O)/C(=C/c2cccc([N+](=O)[O-])c2)NC(=O)c2ccccc2)CC1 was read as TROY signal inh 21, HIF-2a inh 18, MITF TRPM1 inh -2, TWEAK Fn14 block 55*, Peg3 promoter 12 and EBV LMP1 NFkB 2.
For CCOC(=O)c1ccccc1N/C=C/C(=O)c1cccs1 the results were TROY signal inh 34, HIF-2a inh -147, MITF TRPM1 inh 6, TWEAK Fn14 block 0, Peg3 promoter -67 and EBV LMP1 NFkB -10.
O=C(Oc1ccc(C(=S)N2CCC(O)CC2)cc1)c1ccc(Cl)cc1 was read as TROY signal inh 57*, HIF-2a inh 4, MITF TRPM1 inh 2, TWEAK Fn14 block -29, Peg3 promoter 0 and EBV LMP1 NFkB 11.
`CCCCCC(=O)NNC1CC(=O)N(c2cccc(OCC)c2)C1=O` (stereo not drawn) gave TROY signal inh -11, HIF-2a inh 19, MITF TRPM1 inh 6, TWEAK Fn14 block 17, Peg3 promoter 1 and EBV LMP1 NFkB -5.
Screening COc1ccccc1N/C=C/c1onc(C)c1[N+](=O)[O-] returned TROY signal inh 72*, HIF-2a inh -71, MITF TRPM1 inh 6, TWEAK Fn14 block 78*, Peg3 promoter 0 and EBV LMP1 NFkB -9.
For Cc1ccc(C)c(NC2=C(Cl)C(=O)OC2OC(=O)c2ccco2)c1 (stereo not drawn) the results were TROY signal inh -1, HIF-2a inh 5, MITF TRPM1 inh -1, TWEAK Fn14 block 59*, Peg3 promoter 15 and EBV LMP1 NFkB -1.
For O=C(Nc1ccc2c(c1)OCCO2)C1CCN(C(=O)c2ccc(Br)cc2)CC1 the results were TROY signal inh -18, HIF-2a inh -20, MITF TRPM1 inh -1, TWEAK Fn14 block -4, Peg3 promoter -21 and EBV LMP1 NFkB 6.
